19 compounds from PubChem BioAssay (Tox21) can be followed below.

Test [1] in a line: qHTS assay to test for compound auto fluorescence at 535 nm (green) in HEK293 cells (AID 720680).
Test [2] can be described thus: qHTS assay to test for compound auto fluorescence at 460 nm (blue) in HEK293 cell free culture (AID 720681). The procedure, abridged: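 Test compounds were pinned into cell-free culture medium (DMEM with 10% FBS) and fluorescence was read directly at Ex/Em 405/460 nm. Signals were expressed as fluorescence equivalents of triamterene, with DMSO vehicle as control.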

Test [3] is described as follows: qHTS assay to test for compound auto fluorescence at 535 nm (green) in HEK293 cell free culture (AID 720682). The procedure, abridged: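 DMEM + 10% FBS, cell-free; cpd or DMSO pinned in; Ex485/Em535 read; output as fluorescein-equivalent signal.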
A short description of test [4]: qHTS assay to test for compound auto fluorescence at 590 nm (red) in HEK293 cell free culture (AID 720683). The procedure, abridged: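 Tox21 10K library compounds were pinned into cell-free DMEM with 10% FBS and fluorescence was read at excitation 540 nm. Activity is expressed as Rose Bengal sodium equivalency.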
A short description of test [5]: qHTS assay to test for compound auto fluorescence at 590 nm (red) in HepG2 cell free culture (AID 720684). The procedure, abridged: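 Red fluorescence (540 nm excitation, 590 nm emission) was measured after compound transfer into cell-free MEM supplemented with 10% FBS. Values are equivalencies against Rose Bengal sodium.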
Test [6] in a line: qHTS assay to test for compound auto fluorescence at 460 nm (blue) in HepG2 cell free culture (AID 720685). The procedure, abridged: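 Compound (23 nL) or DMSO pinned into cell-free MEM with 10% FBS; blue fluorescence read at 405/460 nm excitation/emission, expressed as auto-fluorescence equivalency to triamterene.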
The nature of test [7]: qHTS assay to test for compound auto fluorescence at 535 nm (green) in HepG2 cell free culture (AID 720686).
A short description of test [8]: qHTS assay to test for compound auto fluorescence at 460 nm (blue) in HepG2 cells (AID 720687). The gist of the method: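 Cells (2,000/well in MEM with 10% FBS) attached overnight at 37 C, then were exposed to compound or DMSO for 1 hr at 37 C, 5% CO2. Fluorescence read at Ex/Em 405/460 nm, expressed as triamterene-equivalent signal.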
The target of test [9] is Glucocorticoid receptor (Homo sapiens) (UniProt P04150). The test is described as follows: qHTS assay to identify small molecule agonists of the glucocorticoid receptor (GR) signaling pathway (AID 720691; active = well fitted activation curve with a large enough effect in the signal ratio in the repeat runs, not every such curve was filed as active; the % refers to the signal ratio). To be noted: GR-bla HeLa, beta-lactamase reporter ratio, 18 h; activation: at 62.4 µM (top of the series). The gist of the method:
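Fluorescence intensity from LiveBLAzer B/G FRET substrate (2 h, room temperature) reports beta-lactamase expression driven by the glucocorticoid response element in GR-bla HeLa cells after 18 h compound exposure at 37 C.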

The target is the same in test [10]. The test is described as follows: qHTS assay to identify small molecule antagonists of the glucocorticoid receptor (GR) signaling pathway (AID 720692; active = well fitted inhibition curve with a large enough effect in the signal ratio in the repeat runs, not every such curve was filed as active; the % refers to the signal ratio; also: potency is read from the fitted curve at half-maximal effect). The gist of the method:
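HeLa GR-bla cells; cmpd + dex 5 nM final, 18 h 37 C; LiveBLAzer B/G FRET substrate 2 h RT; fluorescence intensity read. Antagonist mode, qHTS.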

Records with an inconclusive call do not appear. Calls of active or inactive are those of the source. Unless noted, calls follow the shape of the dose curve; as a rule, active = well fitted curve in the direction sought with a large enough effect in the repeat runs; inconclusive = weak or mixed curves; inactive = flat fitted curve, though single readings scatter.

Sequence of Glucocorticoid receptor (Homo sapiens) (P04150 whole entry, looked up): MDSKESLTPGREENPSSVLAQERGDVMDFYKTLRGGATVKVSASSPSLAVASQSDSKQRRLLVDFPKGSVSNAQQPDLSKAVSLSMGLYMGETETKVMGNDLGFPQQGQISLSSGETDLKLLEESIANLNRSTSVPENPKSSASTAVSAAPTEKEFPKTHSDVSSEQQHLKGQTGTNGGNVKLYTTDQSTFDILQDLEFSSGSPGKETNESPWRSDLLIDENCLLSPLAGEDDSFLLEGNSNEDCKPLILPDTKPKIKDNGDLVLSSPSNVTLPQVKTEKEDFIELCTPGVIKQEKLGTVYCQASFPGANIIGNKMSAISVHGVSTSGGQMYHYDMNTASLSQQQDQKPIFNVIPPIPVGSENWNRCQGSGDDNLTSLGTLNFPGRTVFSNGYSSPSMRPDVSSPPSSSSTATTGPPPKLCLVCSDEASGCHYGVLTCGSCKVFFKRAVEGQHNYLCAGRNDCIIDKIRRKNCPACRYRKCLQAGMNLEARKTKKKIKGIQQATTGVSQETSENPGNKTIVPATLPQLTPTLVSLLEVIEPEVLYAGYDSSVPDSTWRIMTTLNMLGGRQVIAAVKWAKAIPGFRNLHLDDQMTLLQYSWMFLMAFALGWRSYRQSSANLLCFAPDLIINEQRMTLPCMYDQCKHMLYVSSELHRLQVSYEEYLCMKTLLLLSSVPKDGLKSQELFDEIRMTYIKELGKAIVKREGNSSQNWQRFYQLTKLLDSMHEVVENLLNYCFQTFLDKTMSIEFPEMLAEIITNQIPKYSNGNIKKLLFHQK

For `COc1ccc(C(=O)Nc2ccccc2CCC2CCCCN2C)cc1` (stereo not given), the Potency entry in test [1], in test [2], in test [3], in [4], in test [5] and in test [7] was “inactive” throughout. For the same compound, the Potency entry in test [9] and in test [10] was “inactive” each time. For the same compound, the result in test [6] and in [8] was inactive.
Consider `CC(=O)N(CC(C)C(=O)O)c1c(I)cc(I)c(N)c1I` (stereo not given), for which the Potency entry in test [1], in test [2], in test [3], in test [4], in [5] and in test [7] was “inactive” in each case. The Potency result in [9] and in test [10] was “inactive” each time. For the same compound, the compound was classed as inactive in test [6] and in test [8].
Turning to `CC1(C)S[C@@H]2[C@H](NC(=O)C(C(=O)O)c3ccsc3)C(=O)N2[C@H]1C(=O)O` (stereo not given in full), the Potency result in [1], in test [2], in [3], in test [4], in test [5] and in test [7] was “inactive” each time. For the same compound, the Potency result in [9] and in test [10] was “inactive” each time. Further, the compound was called inactive in test [6] and in [8].
For the compound `Nc1ncnc(Nc2ccc(Cl)cc2)n1`, the Potency result in [1], in test [2], in test [3], in [4], in [5] and in [7] was “inactive” throughout. Moreover, the Potency result in test [9] and in test [10] was “inactive” in each case. For the same compound, the result in [6] and in test [8] was inactive.
`CCOC(=O)[C@H](CCc1ccccc1)N[C@H]1CCCN2CCC[C@@H](C(=O)O)N2C1=O`: the Potency result in [1], in test [2], in test [3], in [4], in [5] and in [7] was “inactive” in each case. Moreover, the Potency entry in [9] and in test [10] was “inactive” throughout. The outcome in [6] and in [8] was inactive.
Consider `O=C(CCCCCCCCCCCCC1CCCC1)Nc1ccc(S(=O)(=O)c2ccc(NC(=O)CCCCCCCCCCCCC3CCCC3)cc2)cc1`, for which the Potency result in [1], in test [2], in [3], in [4], in test [5] and in [7] was “inactive” each time. Moreover, the Potency result in test [9] and in test [10] was “inactive” in each case. Moreover, the compound was called inactive in test [6] and in [8].
In the case of `C#C[C@]1(OC(C)=O)CC[C@H]2[C@@H]3CCC4=CC(=O)CC[C@@H]4[C@H]3CC[C@@]21C`, the Potency entry in test [1], in test [2], in test [3], in test [4], in test [5] and in [7] was “inactive” each time. Also, the compound was called inactive in test [6] and in [8]. Besides, the Potency in [10] is 2.13 µM (active).
Take `O.O=C([O-])CC([S-])C(=O)[O-].[Au+].[Na+].[Na+]` (stereo not given): the Potency result in test [1], in [2], in test [3], in test [4], in [5] and in test [7] was “inactive” throughout. Moreover, the Potency result in test [9] and in test [10] was “inactive” in each case. Further, the outcome in [6] and in [8] was inactive.
For `O=C(O)c1ccc(OCCn2ccnc2)cc1`, the Potency result in test [1], in [2], in [3], in [4], in test [5] and in test [7] was “inactive” in each case. Also, the Potency result in [9] and in [10] was “inactive” in each case. The compound was classed as inactive in test [6] and in [8].
In the case of `C[C@]12CC[C@@H]3c4ccc(OS(=O)(=O)O)cc4CC[C@H]3[C@@H]1CCC2=O`, the Potency result in test [1], in test [2], in test [3], in [4], in [5] and in test [7] was “inactive” in each case. In addition, the Potency result in test [9] and in test [10] was “inactive” throughout. For the same compound, the outcome in test [6] and in [8] was inactive.
Take `CCCC(=O)Nc1ncnc2c1ncn2[C@@H]1O[C@@H]2COP(=O)(O)O[C@H]2[C@H]1OC(=O)CCC`: the Potency entry in [1], in [2], in test [3], in test [4], in [5] and in test [7] was “inactive” throughout. For the same compound, the Potency result in [9] and in test [10] was “inactive” throughout. Further, the compound was classed as inactive in [6] and in test [8].
On to `N#CC(c1ccc(Cl)cc1)c1c(Cl)cc(-n2ncc(=O)[nH]c2=O)cc1Cl` (stereo not given), for which the Potency entry in [1], in test [2], in [3], in test [4], in test [5] and in [7] was “inactive” in each case. For the same compound, the result in test [6] and in test [8] was inactive. In addition, the Potency in test [10] was 23.9 µM (active).
As for `CC1C(=O)CC2C3(C)CCC2(C(C)C(=O)O)C(=O)C13` (stereo not given), the Potency entry in test [1], in test [2], in test [3], in test [4], in test [5] and in test [7] was “inactive” in each case. For the same compound, the Potency result in [9] and in [10] was “inactive” throughout. The call in test [6] and in test [8] was inactive.
`OC[C@H]1O[C@@H](n2cnc3c2NC=NC[C@H]3O)C[C@@H]1O`: the Potency entry in test [1], in test [2], in test [3], in [4], in [5] and in test [7] was “inactive” each time. Further, the Potency result in [9] and in test [10] was “inactive” in each case. The outcome in test [6] and in test [8] was inactive.
`Clc1ccc(COC(Cn2ccnc2)c2ccc(Cl)cc2Cl)c(Cl)c1` (stereo not given): the Potency entry in test [1], in test [2], in test [3], in test [4], in [5] and in test [7] was “inactive” throughout. The Potency result in test [10] is “inactive”. The result in test [6] and in test [8] was inactive.
With `CN[C@H]1CCc2cc(OC)c(OC)c(OC)c2-c2ccc(OC)c(=O)cc21`, the Potency result in test [1], in test [2], in test [3], in test [4], in [5] and in test [7] was “inactive” each time. For the same compound, the Potency result in test [9] was “inactive”. Besides, the compound was called inactive in [6].
For `CCCCCCCCCCCCCCCC(=O)OCCC1CCN(CCCN2c3ccccc3Sc3ccc(S(=O)(=O)N(C)C)cc32)CC1`, the Potency result in test [1], in [2], in test [3], in test [4], in test [5] and in [7] was “inactive” throughout. For the same compound, the Potency result in test [9] and in [10] was “inactive” in each case. Further, the call in test [6] was inactive.
On to `CCC(=O)OCC(=O)[C@@]1(OC(=O)CC)[C@H](C)C[C@H]2[C@@H]3CCC4=CC(=O)C=C[C@]4(C)[C@@]3(F)[C@@H](O)C[C@@]21C`, for which the Potency entry in test [1], in test [2], in [3], in test [4] and in [5] was “inactive” in each case. Moreover, the result in test [6] and in test [8] was inactive.
For the compound `CCCCCCCCCCCCCCCCCC(=O)OC[C@@H](O)[C@H]1OC[C@H](O)[C@H]1O`, the Potency result in test [1], in test [2], in test [3], in test [4], in test [5] and in test [7] was “inactive” in each case. The Potency entry in test [9] and in test [10] was “inactive” each time. The outcome in test [6] was inactive.
